# Laboratory results reported in PubChem BioAssay (NCATS).
# Results filed as inconclusive are left out. Where a call stands in place of a potency, no number is given. Values without a mark were called inactive. Activity calls are given as the source filed them. The call rests on the fitted dose curve; in most records, active means well fitted curve in the direction sought with a large enough effect; inconclusive means small, poorly fitted or top-dose-only effect, or another doubt; inactive means no such curve, though single readings can be large; an effect the other way counts as inactive or inconclusive.
# What was measured:
# [1] = Primary qHTS for inhibitors of nuclear receptor binding SET domain protein 2 (NSD2) in an isogenic RCH-ACV NSD2 p.E1099K mutant (9B) (AID 1645876)
# [2] = Primary qHTS for inhibitors of nuclear receptor binding SET domain protein 2 (NSD2) in an RCH-ACV wild type WT cells (2C) (AID 1645877)
# Further: nearly all actives have a fitted effect of over 70% in size.
# Potency means the concentration at half of the fitted maximal effect.
SMILES,Potency [1],Potency [2],"activity change, negative = viability loss [1]","activity change, negative = cell killing [2]"
Clc1ccc(N2C[C@H]3CC[C@@H](C2)N3)nn1,inactive,inactive,,
CN(C(=O)Cc1ccccc1)C(CN1CCCC1)c1ccccc1 (configuration not stated),inactive,inactive,,
CCN1CC2(COC)C3[C@@H](OC)C4C1C3(C1C[C@]3(O)[C@H](OC(=O)c5ccccc5)C1[C@]4(OC(C)=O)[C@@H](O)[C@@H]3OC)[C@H](OC)C[C@H]2O (some centres not stated),inactive,inactive,,
CCN1C[C@]2(COC(=O)c3ccccc3N3C(=O)C[C@H](C)C3=O)CC[C@H](OC)[C@@]34[C@@H]5C[C@H]6[C@H](OC)[C@@H]5[C@](O)(C[C@@H]6OC)[C@](O)([C@@H](OC)[C@H]23)[C@@H]14,inactive,inactive,,
COC1CC(OC2CCC3(C)C(CCC4C3CCC3(C)C(C5=CC(=O)OC5)C(OC(C)=O)CC43O)C2)OC(C)C1OC1OC(CO)C(O)C(O)C1O (configuration not stated),483 nM (active),1210 nM (active),,
CO[C@@H]1[C@H](O)[C@@H](O[C@@H]2C[C@H]3CC[C@@H]4C(CC[C@]5(C)[C@@H](C6=CC(=O)OC6)CC[C@]45O)[C@@]3(C)[C@H](O)C2)O[C@H](C)[C@@H]1O[C@@H]1O[C@H](CO)[C@@H](O)[C@H](O)[C@H]1O (some centres not stated),121 nM (active),304 nM (active),,
C=CC(C)(O)CC/C=C(\C)C(=O)O[C@H]1[C@H](O)[C@@H](CO)O[C@@H](OC(=O)[C@]23CCC(C)(C)CC2C2=CCC4[C@@]5(C)CC[C@H](O[C@@H]6O[C@H](CO[C@@H]7OC[C@H](O)[C@H](O)[C@H]7O[C@@H]7OC[C@@H](O)[C@H](O)[C@H]7O)[C@@H](O)[C@H](O)[C@H]6O)C(C)(C)C5CC[C@@]4(C)[C@]2(C)CC3)[C@@H]1OC1OC(C)C(O[C@@H]2OC[C@@H](O)[C@H](O[C@@H]3OC[C@@H](O)[C@H](O)[C@H]3O)[C@H]2O)C(O)C1O (some centres not stated),,,-17.9% [at 9.23 µM],-28.4% [at 9.23 µM]
COC(=O)C1(C)CCC(O)C2(C)c3c(O)cc(C(C)C)cc3C(O)C(OC(C)=O)C12 (configuration not stated),inactive,inactive,,
CC(=O)OC1CC(O)C2(C)C(CC(OC(C)=O)C3(C)C2CCC2(C)C(c4ccoc4)C(=O)C4OC423)C1(C)C (configuration not stated),inactive,inactive,,
CCN1C[C@]2(OC(=O)c3ccccc3NC(C)=O)CC[C@H](OC)[C@@]34[C@@H]2C[C@@H]([C@@H]13)[C@@]1(O)C[C@H](OC)[C@H]2C[C@@H]4[C@]1(O)[C@H]2OC,inactive,inactive,,
CCC(C)(OC(C)=O)C(=O)O[C@H]1[C@H](OC(C)=O)C[C@@H]2[C@@](C)([C@@H]3C[C@H]4C=CO[C@H]4O3)[C@H](C)C[C@H](OC(C)=O)[C@@]2(COC(C)=O)[C@@]12CO2 (some centres not stated),inactive,inactive,,
